Each structure is given as a SMILES string. Results filed as inconclusive are left out. Activity calls are given as the source filed them. Calls come from the whole dose curve; as a rule, active = well fitted inhibition curve with a large enough effect; inconclusive = small, poorly fitted or top-dose-only effect; inactive = flat fitted curve, though single readings scatter.

The values that follow come from PubChem BioAssay (NCATS).
% is set by controls: 0 for no effect and ±100 for the full control effect; potency is the fitted concentration of half-maximal effect.

This experiment relates to astro (control astrocytes). Briefly: Drug repurposing screens with cells derived from glioblastoma tumor samples (AID 1345199). Note: nearly all actives have a fitted effect of over 40% in size. To be noted: viability, ATP luminescence, 48 h; series mostly up to 45.9 µM; activity, negative = cell killing: at the top concentration. In short, it runs like this: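 Primary testing used CD133+ neurospheres from four GBM patients, seven concentrations, 48 h exposure and ATP-based viability; confirmation added three slower-growing patient lines.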
Consider `C[C@H](N)[C@H](O)c1cccc(O)c1`, for which the “activity, negative = cell killing” value was -13.1% [at 21.2 µM] (inactive). On the same count and under the same terms, in the case of `[O-][n+]1cccc(CO)c1` it was -9.48% (inactive); in that of `NC(N)=NCCC[C@H](N)C(=O)O`, -12.3% (inactive). For `CCCCCCCCCCCCCCCCCCOCC(O)CO` (stereo not given), the “activity, negative = cell killing” value is -5.58% (inactive). Turning to `NC1CCN(c2cccc(Cl)n2)CC1`, the “activity, negative = cell killing” value was -26.4% (inactive). As for `CCN(CC)CCNC(C(=O)OCCC(C)C)c1ccccc1` (stereo not given), the “activity, negative = cell killing” value was -6.41% (inactive). For the compound `O=C(O)c1ccccc1-c1ccc(C(F)(F)F)cc1`, the “activity, negative = cell killing” value was -10.8% (inactive).

For `CSc1ccc2c(c1)C(N1CCN(C)CC1)Cc1ccccc1S2` (stereo not given), the Potency was 20 µM (active). Consider `CCN(CC)C(=O)Nc1ccc(OCC(O)CNC(C)(C)C)c(C(C)=O)c1` (stereo not given), for which the “activity, negative = cell killing” value is 4.47% (inactive).

Consider `CCC(=O)c1ccc(O)cc1`, for which the “activity, negative = cell killing” value was 3.33% (inactive).

As to `CCOC(CN1CCN(CC(C)C(=O)c2ccccc2)CC1)c1ccccc1` (stereo not given), the “activity, negative = cell killing” value was -11.2% (inactive). With `CN1CCCCC1CCN1c2ccccc2Sc2ccc(S(C)=O)cc21` (stereo not given), the Potency entry is “inactive”. On to `Nc1ccc(S(=O)(=O)Nc2ccccc2)cc1`, for which the “activity, negative = cell killing” value is 1.2% (inactive). Consider `CC1CC(OC(=O)C(O)c2ccccc2)CC(C)(C)N1C` (stereo not given), for which the Potency entry was “inactive”. Consider `COC(=O)[C@H]1[C@H]2C[C@@H]3c4[nH]c5cc(OC)ccc5c4CCN3C[C@H]2C[C@@H](OC(=O)COc2ccc(OC)cc2)[C@@H]1OC`, for which the “activity, negative = cell killing” value was -25.4% (inactive).

With `Cc1ccc(C(C)C)cc2c(C)ccc1-2`, the “activity, negative = cell killing” value is -8.33% (inactive).

In the case of `C[C@@H]1CCN(C(=O)[C@H](CCCN=C(N)N)NS(=O)(=O)c2cccc3c2NC[C@H](C)C3)[C@@H](C(=O)O)C1`, the “activity, negative = cell killing” value is -11.7% (inactive).

Turning to `c1ccc(CN(CC2=NCCN2)c2ccccc2)cc1`, the “activity, negative = cell killing” value was -21% (inactive). Turning to `COc1ccc2[nH]c(S(=O)Cc3ncc(C)c(OC)c3C)nc2n1` (stereo not given), the “activity, negative = cell killing” value was -28.1% (inactive).

For the compound `COc1cc(C)c(Cc2cnc(N)nc2N)cc1OC`, the “activity, negative = cell killing” value was -5.78% (inactive). Take `O=C(O)Cc1sc(-c2ccccc2)nc1-c1ccc(Cl)cc1`: the Potency result is “inactive”. Turning to `CC1=C(CC(=O)O)c2cc(F)ccc2/C1=C\c1ccc(S(C)=O)cc1` (stereo not given), the “activity, negative = cell killing” value was -20.6% (inactive). As for `CCOc1ccc2ccccc2c1C(=O)N[C@@H]1C(=O)N2[C@@H]1SC(C)(C)[C@@H]2C(=O)O`, the “activity, negative = cell killing” value is -18.7% [at 21.2 µM] (inactive). `Cc1c(O)cccc1C(=O)N[C@@H](CSc1ccccc1)[C@H](O)CN1C[C@H]2CCCC[C@H]2C[C@H]1C(=O)NC(C)(C)C`: the Potency was 35.5 µM (active). `CC(C)(C(=O)O)c1ccc(C(O)CCCN2CCC(C(O)(c3ccccc3)c3ccccc3)CC2)cc1` (stereo not given): the “activity, negative = cell killing” value was -12% (inactive). For the compound `NC(=O)NC(=O)Cc1ccccc1`, the “activity, negative = cell killing” value was -11.3% (inactive). As for `NC(=O)NNc1ccccc1`, the Potency result was “inactive”. With `CN1[C@@H]2CC(OC(=O)[C@H](CO)c3ccccc3)C[C@H]1[C@@H]1O[C@@H]12` (stereo not given in full), the Potency result was “inactive”. For `O=C(O)c1ccccn1`, the “activity, negative = cell killing” value was -13.2% (inactive). For the compound `C[C@]12C[C@H](O)[C@H]3[C@@H](CCC4=CC(=O)CC[C@@]43C)[C@@H]1CC[C@@H]2C(=O)CO`, the “activity, negative = cell killing” value is -23.7% (inactive). Consider `C[C@H](NC(CCc1ccccc1)C(=O)O)C(=O)N1CCC[C@H]1C(=O)O` (stereo not given in full), for which the “activity, negative = cell killing” value is -3.58% (inactive). In the case of `COc1ccc2c(c1)C(=O)N(CCc1ccc(S(=O)(=O)NC(=O)NC3CCCCC3)cc1)C(=O)C2(C)C`, the “activity, negative = cell killing” value is -16.9% [at 21.2 µM] (inactive). Regarding `Oc1cn2c(n1)Nc1ccc(Cl)c(Cl)c1C2`, the Potency entry was “inactive”. In the case of `C[C@H]1O[C@@H](n2cc(F)c(=O)[nH]c2=O)[C@H](O)[C@@H]1O`, the “activity, negative = cell killing” value was -15.8% (inactive).

Consider `C[C@@H](O)[C@H](N)C(=O)O`, for which the “activity, negative = cell killing” value was -14.8% (inactive).
